# Results reported in PubChem BioAssay (NCATS).
# Values without a mark were called inactive. Results filed as inconclusive are left out. Activity calls are given as the source filed them. Unless noted, calls come from the whole dose curve.
# Assays:
# [1] = target: Peroxisome proliferator-activated receptor gamma (Homo sapiens) (UniProt P37231); experiment: qHTS assay for small molecule antagonists of peroxisome proliferator-activated receptor gamma signaling (AID 588537; active = well fitted inhibition curve with a large enough effect in the signal ratio, with a control signal flat, not every such curve was filed as active; the % refers to the signal ratio; note: potency is the fitted concentration of half-maximal effect)
# Chain of Peroxisome proliferator-activated receptor gamma (Homo sapiens) (P37231 whole entry, looked up): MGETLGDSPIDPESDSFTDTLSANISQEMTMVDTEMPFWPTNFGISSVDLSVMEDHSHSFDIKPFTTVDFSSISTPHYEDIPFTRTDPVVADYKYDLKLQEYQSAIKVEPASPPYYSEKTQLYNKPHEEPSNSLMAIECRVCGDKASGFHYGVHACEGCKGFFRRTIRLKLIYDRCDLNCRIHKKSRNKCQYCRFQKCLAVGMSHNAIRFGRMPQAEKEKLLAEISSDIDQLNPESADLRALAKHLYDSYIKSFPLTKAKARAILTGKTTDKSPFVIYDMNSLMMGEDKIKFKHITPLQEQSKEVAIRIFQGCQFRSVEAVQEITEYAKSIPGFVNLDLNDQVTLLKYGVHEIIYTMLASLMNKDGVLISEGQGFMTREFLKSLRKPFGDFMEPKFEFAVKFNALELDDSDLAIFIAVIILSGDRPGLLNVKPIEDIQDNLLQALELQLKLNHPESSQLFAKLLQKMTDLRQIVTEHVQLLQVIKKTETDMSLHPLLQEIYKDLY
# Outline: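 Antagonist-mode β-lactamase reporter screen run as a titration series. HEK293 PPARγ-UAS-bla cells are stimulated with rosiglitazone (50 nM final) for 16 h, then CCF4 is read at 460/530 nm. Data are scaled between DMSO and rosiglitazone and fitted to the Hill equation.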
# [2] = target: Vitamin D3 receptor (Homo sapiens) (UniProt P11473); experiment: qHTS assay for small molecule agonists of vitamin D receptor signaling (AID 588543); note: potency is the fitted concentration of half-maximal effect
# Chain of Vitamin D3 receptor (Homo sapiens) (P11473 whole entry, looked up): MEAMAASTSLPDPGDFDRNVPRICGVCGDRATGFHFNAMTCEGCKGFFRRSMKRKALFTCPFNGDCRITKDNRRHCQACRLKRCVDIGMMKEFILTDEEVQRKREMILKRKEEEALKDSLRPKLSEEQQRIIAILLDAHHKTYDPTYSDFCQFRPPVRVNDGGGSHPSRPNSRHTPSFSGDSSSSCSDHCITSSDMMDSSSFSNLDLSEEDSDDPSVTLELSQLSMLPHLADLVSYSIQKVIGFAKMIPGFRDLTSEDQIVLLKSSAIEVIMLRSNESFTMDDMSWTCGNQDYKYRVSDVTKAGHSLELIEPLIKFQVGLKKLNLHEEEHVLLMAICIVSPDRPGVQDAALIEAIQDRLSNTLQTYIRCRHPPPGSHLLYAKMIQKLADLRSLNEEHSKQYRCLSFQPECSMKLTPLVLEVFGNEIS
# Outline: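 Measured: β-lactamase reporter activity (CCF4, 405 nm excitation, 460/530 nm emission) in HEK293T VDR-UAS-bla cells after 16 h compound exposure at 37 °C. Normalization against 50 nM 1α,25-dihydroxyvitamin D3 and DMSO; Hill-fit EC50.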
# [3] = target: Thyroid hormone receptor beta (Homo sapiens) (UniProt P10828); experiment: qHTS assay for small molecule agonists of thyroid hormone receptor beta signaling (AID 588545); note: potency is the fitted concentration of half-maximal effect
# Chain of Thyroid hormone receptor beta (Homo sapiens) (P10828 whole entry, looked up): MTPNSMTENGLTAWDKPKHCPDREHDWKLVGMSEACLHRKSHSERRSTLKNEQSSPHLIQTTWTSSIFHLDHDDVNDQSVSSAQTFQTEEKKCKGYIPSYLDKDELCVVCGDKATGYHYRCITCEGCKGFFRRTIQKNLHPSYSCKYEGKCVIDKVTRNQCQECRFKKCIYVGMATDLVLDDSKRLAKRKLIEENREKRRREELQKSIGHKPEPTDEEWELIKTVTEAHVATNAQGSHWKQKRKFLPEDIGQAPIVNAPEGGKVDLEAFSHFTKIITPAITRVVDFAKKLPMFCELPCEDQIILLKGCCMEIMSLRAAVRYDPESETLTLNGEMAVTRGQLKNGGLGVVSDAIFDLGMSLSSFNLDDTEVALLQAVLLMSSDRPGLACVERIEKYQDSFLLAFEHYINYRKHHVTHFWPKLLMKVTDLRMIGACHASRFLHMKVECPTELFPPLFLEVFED
# Outline: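 Efficacy and EC50 values derive from Hill fits of qHTS titration data, normalized to 10 nM T3 and DMSO-only wells. HEK 293 reporter cells were stimulated for 18 hrs at 37 C, with beta-lactamase activity measured by CCF4 fluorescence.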
# [4] = qHTS assay for small molecule activators of the p53 signaling pathway (AID 651743; active = well fitted activation curve with a large enough effect in the signal ratio, not every such curve was filed as active; the % refers to the signal ratio; note: potency is the fitted concentration of half-maximal effect); details: HCT-116 p53RE-bla, beta-lactamase FRET ratio, 16 h; activation: active compounds read high
# Outline: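 After 16 hours compound treatment at 37 C, HCT-116 cells stably expressing p53RE-driven beta-lactamase were loaded with LiveBLAzer B/G FRET substrate for 2 hours at room temperature. Fluorescence intensity served as the p53 activation read-out.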
# [5] = qHTS assay for small molecule activators of the nuclear factor-kappa B (NF-kB) signaling pathway (AID 651749; active = well fitted activation curve with a large enough effect in the signal ratio; the % refers to the signal ratio; note: potency is the fitted concentration of half-maximal effect); details: NF-kB-bla ME-180 cells, beta-lactamase FRET ratio, 16 h; activation: active compounds read high
# Outline: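 Activation measured after 16 hr compound treatment at 37C, 5% CO2, of 2,000 ME-180 cells/well stably expressing an NF-kB response element–driven beta-lactamase reporter, via FRET-disruption fluorescence.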
# [6] = qHTS assay for environmental chemicals that activate the Aryl hydrocarbon Receptor (AhR) signaling pathway (AID 651777; active = well fitted curve in the direction sought with a large enough effect; an effect the other way counts as inactive or inconclusive; note: % of control where 0% means no effect; nearly all actives have a fitted effect of over 15% in size); details: 1A2-DRE human hepatoma cells, luciferase, 24 h; activation: active compounds read high
# Outline: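 1A2-DRE human hepatoma reporter line; 1,200 cells/well; cmpd or DMSO 24 h, 37 C/5% CO2; One-Glo 30 min RT; luciferase lum.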
# [7] = target: Peroxisome proliferator-activated receptor alpha (Homo sapiens) (UniProt Q07869); experiment: qHTS assay for small molecule agonists of the peroxisome proliferator-activated receptor alpha (PPARalpha) signaling pathway (AID 651778; active = well fitted curve in the direction sought with a large enough effect; an effect the other way counts as inactive or inconclusive; note: % of control where 0% means no effect); details: PathHunter PPARalpha complementation, chemiluminescence, 6 h; active compounds read high
# Chain of Peroxisome proliferator-activated receptor alpha (Homo sapiens) (Q07869 whole entry, looked up): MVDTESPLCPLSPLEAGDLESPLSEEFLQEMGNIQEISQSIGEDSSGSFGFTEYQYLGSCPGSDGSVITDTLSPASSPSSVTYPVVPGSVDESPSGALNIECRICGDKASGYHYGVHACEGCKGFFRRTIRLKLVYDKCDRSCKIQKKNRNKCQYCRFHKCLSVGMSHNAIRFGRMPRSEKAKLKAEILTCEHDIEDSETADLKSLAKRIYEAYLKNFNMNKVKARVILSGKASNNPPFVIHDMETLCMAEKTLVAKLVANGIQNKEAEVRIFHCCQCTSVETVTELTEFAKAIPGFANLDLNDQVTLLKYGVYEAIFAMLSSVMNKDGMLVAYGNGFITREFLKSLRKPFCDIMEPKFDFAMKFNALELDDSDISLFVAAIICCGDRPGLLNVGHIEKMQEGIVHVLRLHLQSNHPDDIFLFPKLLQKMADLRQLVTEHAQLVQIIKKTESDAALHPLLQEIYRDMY
# Outline: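 Chemiluminescence from complemented enzyme reported PPARalpha activation in cells after 6 hr of compound treatment at 37 C. The detection reagent was incubated for 60 min at room temperature, and compounds were scored as agonists.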
# [8] = qHTS assay for small molecule agonists of the antioxidant response element (ARE) signaling pathway measured by Nrf2-dependant transcriptional activity - cell viability counter screen (AID 720653; active = well fitted curve in the direction sought with a large enough effect in the repeat runs; an effect the other way counts as inactive or inconclusive; note: % is set by controls: 0 for no effect and ±100 for the full control effect); details: ARE-bla HepG2 viability, CellTiter-Glo ATP luminescence, 16 h; max response: active compounds read low
# Outline: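 Cytotoxicity counter screen: intracellular ATP quantified by CellTiter-Glo luminescence in the same ARE-bla HepG2 plates, after 16 h compound exposure and a 2 h beta-lactamase substrate step.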
# [9] = qHTS assay for cell viability of the p53RE-bla HCT-116 cell line (AID 743292; active = well fitted curve in the direction sought with a large enough effect; an effect the other way counts as inactive or inconclusive; note: % is set by controls: 0 for no effect and ±100 for the full control effect; nearly all actives have a fitted effect of over 55% in size)
# Outline: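 HCT-116 p53RE-bla cells seeded 4,000/well; 5 h at 37 C; compound (DMSO) added; 16 h at 37 C; CellTiter-Glo added, 30 min RT; luminescence read.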
# [10] = target: Nuclear receptor subfamily 1 group I member 2 (Rattus norvegicus) (UniProt Q9R1A7); experiment: qHTS assay for small molecule activators of the rat pregnane X receptor (rPXR) signaling pathway (AID 651751; call rule not given here; note: 0% is about no effect); details: rPXR reporter cells, luciferase (One-Glo), 24 h
# Chain of Nuclear receptor subfamily 1 group I member 2 (Rattus norvegicus) (Q9R1A7 whole entry, looked up): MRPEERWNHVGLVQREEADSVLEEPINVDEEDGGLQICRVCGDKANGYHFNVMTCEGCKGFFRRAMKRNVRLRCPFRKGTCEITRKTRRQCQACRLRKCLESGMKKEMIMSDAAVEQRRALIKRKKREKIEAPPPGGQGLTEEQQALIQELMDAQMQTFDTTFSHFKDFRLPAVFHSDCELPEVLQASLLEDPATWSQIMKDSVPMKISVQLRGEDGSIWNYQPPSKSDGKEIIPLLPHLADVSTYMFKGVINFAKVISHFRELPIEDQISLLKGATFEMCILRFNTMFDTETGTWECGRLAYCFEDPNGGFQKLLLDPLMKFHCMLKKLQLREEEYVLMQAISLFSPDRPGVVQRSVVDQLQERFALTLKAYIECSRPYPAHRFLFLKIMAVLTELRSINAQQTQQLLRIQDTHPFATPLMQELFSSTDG
# [11] = qHTS assay for small molecule activators of the human pregnane X receptor (PXR) signaling pathway (AID 720659; call rule not given here; note: 0% is about no effect)
# [12] = Primary qHTS for Huh7 cytotoxicity: counterscreen for inhibitors of MERS-S pseudotyped particle cell entry (AID 1479147); details: outcome: dose series up to 57.1 µM unless noted
# [13] = Primary qHTS for Vero E6 cytotoxicity: counterscreen for inhibitors of SARS-S pseudo-typed particle cell entry (AID 1479150); details: outcome: dose series up to 57.1 µM unless noted; note: % is set by controls: 0 for no effect and ±100 for the full control effect
Structure (SMILES),Potency [1],Potency [2],Potency [3],Potency [4],Potency [5],activation [6],max response [7],max response [8],outcome [9],max response [10],outcome [11],outcome [12],outcome [13]
C[C@@H]1Cc2c(Cl)cc(C(=O)N[C@@H](Cc3ccccc3)C(=O)O)c(O)c2C(=O)O1,2 µM (active),44.7 µM (active),44.7 µM (active),0.891 µM (active),44.7 µM (active),8.7%,-0.744%,9.38%,inactive,-12%,inactive,–,–
COc1ccc(C(C)(C)C)cc1CN[C@H]1C2CCN(CC2)[C@H]1C(c1ccccc1)c1ccccc1,–,–,–,–,–,–,–,–,–,–,–,inactive,inactive
